# Laboratory results taken from PubChem BioAssay AID1159580 (chemical genetic matrix, 2015).
# Values joined by “and” are separate entries in the source; they are usually repeats but may differ in a detail not shown here. Identical values can stand only once. Hit rate of the full screen: of about 5,500 compounds, about 2,000 (36%) were called active. About 18% were inconclusive and are not listed. The list shows a part of the results. Unmarked numbers belong to inactive results. Cut-off read from the data, not from the text of the source: active = normalized growth mostly below about 0.91 (no sharp cut-off); inconclusive = no clear call, values can overlap the other calls; inactive = mostly above about 0.92.
# Assay: chemical genetic growth profiling, strain panel (AID 1159580);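 note: tested at 20 µM; growth read once vehicle control cultures reached saturation at 30 °C; 1 = growth at the plate median or of vehicle wells; lower values mean less growth of the strain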
# Details: S. cerevisiae deletion strains, growth OD
smiles,measurement,setting,value
CCCCCCCCCCCC[C@H](C(=O)O)[C@@H](C)C(=O)O,normalized growth,"locus YAL013W, strain DEP1, stronger effect = lower value",0.992
same,normalized growth,"locus YAL021C, strain ccr4, stronger effect = lower value",1.02
same,normalized growth,"locus YAL026C, strain drs2, stronger effect = lower value",0.952
same,normalized growth,"locus YAL030W, strain snc1, stronger effect = lower value",0.984
same,normalized growth,"locus YBL061C, strain skt5, stronger effect = lower value",0.982
same,normalized growth,"locus YBR009C, strain hhf1, stronger effect = lower value",0.994
same,normalized growth,"locus YBR021W, strain FUR4, stronger effect = lower value",0.995
same,normalized growth,"locus YBR023C, strain chs3, stronger effect = lower value",0.982
same,normalized growth,"locus YBR171W, strain sec66, stronger effect = lower value",0.936
same,normalized growth,"locus YBR229C, strain ROT2, stronger effect = lower value",0.993
same,normalized growth,"locus YBR231C, strain swc5, stronger effect = lower value",0.986
same,normalized growth,"locus YBR279W, strain paf1, stronger effect = lower value",0.976
same,normalized growth,"locus YCL011C, strain gbp2, stronger effect = lower value",0.995
same,normalized growth,"locus YCL016C, strain dcc1, stronger effect = lower value",0.996
same,normalized growth,"locus YCL029C, strain bik1, stronger effect = lower value",1.02
same,normalized growth,"locus YCL061C, strain MRC1, stronger effect = lower value",0.963
same,normalized growth,"locus YCL069W, strain vba3, stronger effect = lower value",0.975
same,normalized growth,"locus YCR088W, strain abp1, stronger effect = lower value",0.976
same,normalized growth,"locus YDL005C, strain med2, stronger effect = lower value",0.995
same,normalized growth,"locus YDL035C, strain GPR1, stronger effect = lower value",0.995
same,normalized growth,"locus YDL040C, strain nat1, stronger effect = lower value",0.977
same,normalized growth,"locus YDL074C, strain BRE1, stronger effect = lower value",0.986
same,normalized growth,"locus YDL101C, strain DUN1, stronger effect = lower value",1.02
same,normalized growth,"locus YDL134C, strain PPH21, stronger effect = lower value",0.993
same,normalized growth,"locus YDL185W, strain tfp1, stronger effect = lower value",1.03
same,normalized growth,"locus YDL192W, strain arf1, stronger effect = lower value",1.01
same,normalized growth,"locus YDR001C, strain nth1, stronger effect = lower value",0.966
same,normalized growth,"locus YDR069C, strain doa4, stronger effect = lower value",0.999
same,normalized growth,"locus YDR101C, strain arx1, stronger effect = lower value",1.01
same,normalized growth,"locus YDR137W, strain rgp1, stronger effect = lower value",0.929
same,normalized growth,"locus YDR150W, strain NUM1, stronger effect = lower value",0.998
same,normalized growth,"locus YDR159W, strain sac3, stronger effect = lower value",0.902
same,normalized growth,"locus YDR162C, strain NBP2, stronger effect = lower value",1.01
same,normalized growth,"locus YDR195W, strain ref2",0.98
same,normalized growth,"locus YDR297W, strain sur2, stronger effect = lower value",0.976
same,normalized growth,"locus YDR318W, strain mcm21, stronger effect = lower value",1.02
same,normalized growth,"locus YDR334W, strain swr1, stronger effect = lower value",0.985
same,normalized growth,"locus YDR335W, strain msn5, stronger effect = lower value",0.986
same,normalized growth,"locus YDR388W, stronger effect = lower value",1.01
same,normalized growth,"locus YDR392W, strain spt3, stronger effect = lower value",0.832
same,normalized growth,"locus YDR502C, strain sam2, stronger effect = lower value",1.02
same,normalized growth,"locus YEL003W, strain gim4, stronger effect = lower value",0.995
same,normalized growth,"locus YEL037C, strain rad23, stronger effect = lower value",0.976
same,normalized growth,"locus YEL061C, strain CIN8 (second series), stronger effect = lower value",0.957
same,normalized growth,"locus YEL061C, strain CIN8, stronger effect = lower value",0.988
same,normalized growth,"locus YER015W, strain faa2, stronger effect = lower value",0.985
same,normalized growth,"locus YER016W, strain bim1, stronger effect = lower value",0.984
same,normalized growth,"locus YER110C, stronger effect = lower value",1
same,normalized growth,"locus YER111C, strain swi4, stronger effect = lower value",0.938
same,normalized growth,"locus YER155C, strain BEM2 (second series), stronger effect = lower value",0.874
same,normalized growth,"locus YER155C, strain BEM2, stronger effect = lower value",0.979
same,normalized growth,"locus YER167W, strain BCK2, stronger effect = lower value",1.01
same,normalized growth,"locus YFR010W, strain ubp6, stronger effect = lower value",1.02
same,normalized growth,"locus YGL078C, strain dbp3, stronger effect = lower value",0.98
same,normalized growth,"locus YGL086W, strain mad1, stronger effect = lower value",1.01
same,normalized growth,"locus YGL167C, strain pmr1, stronger effect = lower value",0.943
same,normalized growth,"locus YGL173C, strain kem1, stronger effect = lower value",0.958
same,normalized growth,"locus YGL227W, strain vid30, stronger effect = lower value",0.975
same,normalized growth,"locus YGL240W, strain doc1, stronger effect = lower value",0.979
same,normalized growth,"locus YGL248W, strain PDE1, stronger effect = lower value",1
same,normalized growth,"locus YGL253W, strain hxk2, stronger effect = lower value",0.976
same,normalized growth,"locus YGR078C, strain PAC10, stronger effect = lower value",1.01
same,normalized growth,"locus YGR135W, strain pre9, stronger effect = lower value",1.01
same,normalized growth,"locus YGR229C, strain SMI1, stronger effect = lower value",0.999
same,normalized growth,"locus YGR252W, strain gcn5, stronger effect = lower value",1.05
same,normalized growth,"locus YHR013C, strain ard1, stronger effect = lower value",1.01
same,normalized growth,"locus YHR027C, strain rpn1, stronger effect = lower value",0.984
same,normalized growth,"locus YHR030C, strain SLT2, stronger effect = lower value",0.993 and 0.941
same,normalized growth,"locus YHR079C, strain IRE1 (second series), stronger effect = lower value",1
same,normalized growth,"locus YHR079C, strain IRE1, stronger effect = lower value",0.953
same,normalized growth,"locus YHR094C, strain hxt1, stronger effect = lower value",0.989
same,normalized growth,"locus YHR129C, strain ARP1, stronger effect = lower value",0.989
same,normalized growth,"locus YHR142W, strain chs7, stronger effect = lower value",1.02
same,normalized growth,"locus YHR200W, strain rpn10, stronger effect = lower value",1.02
same,normalized growth,"locus YIL066C, strain RNR3, stronger effect = lower value",0.992
same,normalized growth,"locus YIL073C, strain SPO22, stronger effect = lower value",1.06
same,normalized growth,"locus YIL125W, strain kgd1, stronger effect = lower value",0.997
same,normalized growth,"locus YIR030C, strain dcg1, stronger effect = lower value",1
same,normalized growth,"locus YJL092W, strain hpr5, stronger effect = lower value",0.967
same,normalized growth,"locus YJL095W, strain BCK1 (second series), stronger effect = lower value",0.992
same,normalized growth,"locus YJL095W, strain BCK1, stronger effect = lower value",1.01 and 0.953
same,normalized growth,"locus YJL115W, strain asf1, stronger effect = lower value",0.94
same,normalized growth,"locus YJL129C, strain trk1, stronger effect = lower value",0.797 (active)
same,normalized growth,"locus YJL134W, strain LCB3, stronger effect = lower value",0.991
same,normalized growth,"locus YJL154C, strain vps35, stronger effect = lower value",0.99
same,normalized growth,"locus YJL164C, strain tpk1, stronger effect = lower value",0.999
same,normalized growth,"locus YJL166W, strain qcr8, stronger effect = lower value",0.992
same,normalized growth,"locus YJL168C, strain set2, stronger effect = lower value",1
same,normalized growth,"locus YJL187C, strain SWE1 (second series), stronger effect = lower value",1
same,normalized growth,"locus YJL187C, strain SWE1, stronger effect = lower value",0.971
same,normalized growth,"locus YJR043C, strain POL32, stronger effect = lower value",0.996
same,normalized growth,"locus YJR066W, strain TOR1, stronger effect = lower value",0.884
